Rows were chosen to be rich in hits. Some 19% of all compounds tested hit in one or more screens of this group.
DT40 TDP1 no CPT: qHTS for Inhibitors of human tyrosyl-DNA phosphodiesterase 1 (TDP1): qHTS in cells in absence of CPT. DT40 Tdp1-/- hTDP1 cells, no CPT, ATP luminescence, 48 h. Potency, µM (top dose mostly 46.2 µM), inactives show top-dose activity change, negative = growth inhibition, most hits filed as inhibitors. hit rate 15% among 420,000; further: potency means the concentration at half of the fitted maximal effect; nearly all actives have a fitted effect of over 55% in size
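Compound effects on proliferation are scored in DT40 Tdp1-/-;hTDP1 cells in the absence of CPT. ATP levels (CellTiter-Glo luminescence) are recorded after a ≥48 hr, 37 °C incubation.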
TDP1 cell CPT: qHTS for Inhibitors of human tyrosyl-DNA phosphodiesterase 1 (TDP1): qHTS in cells in presence of CPT. Potency, µM (doses to about 46.2 µM), without a hit: at the highest dose activity change, negative = growth inhibition, hits mostly inhibitors. chicken DT40 Tdp1-/-;hTDP1 cells + 20 nM CPT, ATP luminescence, 48 h. AID 686979, 2013. hit rate 12% among 420,000; further: potency means the concentration at half of the fitted maximal effect; nearly all actives have a fitted effect of over 55% in size
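Chicken DT40 Tdp1-/- cells stably complemented with human TDP1 were seeded at 400 cells/well in medium containing 20 nM camptothecin, exposed to pin-transferred compounds, and grown at 37 °C for at least 48 hr. Viability was read as ATP luminescence.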
HT1080-NT tox: qHTS for induction of synthetic lethality in tumor cells producing 2HG: qHTS for the HT-1080-NT fibrosarcoma cell line. HT-1080-NT fibrosarcoma viability, CellTiter-Glo ATP luminescence, 48 h. Potency, µM (titrated, usually from 46.1 µM), for inactives: at the top dose activity, negative = less viability, hits mostly cytotoxic. AID 686970, 2013. hit rate 1.6% among 360,000;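 further: NT is the 2HG producing partner of a matched IDH1 knockdown line; potency means the concentration at half of the fitted maximal effect; 0% = DMSO-treated cells and -100% = media-only wells without cells; nearly all actives have a fitted effect of over 55% in size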
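Fibrosarcoma NT cells, 750 per well in 5% FBS RPMI, were exposed to compound for 48 hours. Viability: CellTiter-Glo luminescence.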
IL-1B inflam inh: qHTS for Inhibitors of Inflammasome Signaling: IL-1-beta AlphaLISA Primary Screen; THP-1 LPS/ATP IL-1B secretion, AlphaLISA, 16 h; active compounds read low; activity change, % at 57.5 µM; hit rate 4.7% among 360,000; AID 743279, 2014; in the data active means activity change below about -50%; inconclusive means mostly about -30% to -49%
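Secreted IL-1B measured by AlphaLISA bead assay after 16 h compound exposure of THP-1 cells; compounds (final up to 57.5 uM) added 1 h before LPS (250 ng/mL) and ATP (1.25 mM) stimulation; lower signal means less secretion.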
HT1080 IDH1KD tx: qHTS for induction of synthetic lethality in tumor cells producing 2HG: qHTS for the HT-1080-IDH1KD cell line. AID 686971, 2013. HT-1080 IDH1 knockdown viability, ATP luminescence, 48 h. Potency, µM (doses to about 46.1 µM), for the others: at the top dose activity, negative = toxicity, usual class: cytotoxic. hit rate 2% among 360,000;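 further: potency means the concentration at half of the fitted maximal effect; 0% = DMSO wells and -100% = cell-free medium wells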
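Cytotoxicity counter-line: IDH1KD HT-1080, 48 h, CellTiter-Glo. Curves classed by r2, magnitude and activity.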
Starred values were filed as active, the others as inactive; ? = inconclusive; nt = no result given; [ ] = another dose, or the depositor's remark. Unless noted, the call rests on the fitted dose curve; in most records, active means well fitted curve in the direction sought with a large enough effect; inconclusive means small, poorly fitted or top-dose-only effect, or another doubt; inactive means no such curve, though single readings can be large; an effect the other way counts as inactive or inconclusive. Unless noted, on the % scale 0 is the no-effect control and ±100 the full control effect.

SMILES | DT40 TDP1 no CPT | TDP1 cell CPT | HT1080-NT tox | IL-1B inflam inh | HT1080 IDH1KD tx
Cc1ccccc1OCc1nc(-c2ccc(NC(=O)c3ccc4c(c3)OCO4)cc2)no1 | 23µM* | ? | 21µM* | 13 | 21µM*
O=C(NC(c1ccc(F)cc1)c1ccc2ccccc2n1)C1CCN(Cc2cccc(C(F)(F)F)c2)CC1 (stereo not given) | 5.2µM* | 2.9µM* | 6.5µM* | -89* | 5.8µM*
O=C1C(=O)c2c(ccc3ccccc23)-c2ccccc21 | 0.52µM* | 0.58µM* | 4.6µM* | -87* | 1.8µM*
COc1ccc(-c2cn3nc(SCC(=O)NC4CCCCC4)ccc3n2)cc1 | -26% | 0% | -1% | 25 | -1%
CCC(CC)C1C(C#N)=C(N)Oc2n[nH]c(-c3ccccc3)c21 (stereo not given) | 26µM* | ? | ? | -30 | -20%[9.24 µM]
Clc1ccc(SCCOCCN2CCc3ccccc3C2)cc1 | ? | ? | 23µM* | ? | ?
COc1cc(C(CCN2CCCC2)c2c(OC)cc(OC)c3c(-c4ccccc4)cc(=O)oc23)cc(OC)c1OC (stereo not given) | 21µM* | 16µM* | -26% | 17 | -19%
CC1CCN(c2cc3c(cc2F)c(=O)c(S(=O)(=O)c2cccc(Cl)c2)cn3Cc2ccccc2)CC1 | -17% | 12% | nt | nt | nt
Cc1ccc(C(=O)N2CCN(c3cccc(C)c3C)CC2)o1 | ? | 16µM* | ? | 11 | ?
O=C(CSc1n[nH]c(-c2ccccc2)n1)N1CCN(c2ccc(F)cc2)CC1 | 23µM* | ? | nt | nt | nt
CC(=O)N(C(C)=O)c1ccc(Oc2ccc(Oc3ccc(N(C(C)=O)C(C)=O)cc3)cc2)cc1 | ? | ? | -7% | -24 | -21%
CCCCC(=O)NC(=S)NNC(=O)CCc1ccccc1 | 21µM* | 21µM* | 3% | 174 | -2%
Cc1ccc(-c2ccc(CN3C(C(C)C)C(=O)N(Cc4cn(Cc5ccco5)nn4)CCS3(=O)=O)cc2)cc1 (stereo not given) | 18µM* | 18µM* | ? | -10 | ?
O=C(NCc1nc2ccccc2[nH]1)c1cccc(S(=O)(=O)N2CCOCC2)c1 | 2% | -4% | 19% | 34 | 1%
CC(C)c1ccc(NC(c2nnc(-c3ccccc3)o2)c2ccc(F)cc2Cl)cc1 (stereo not given) | 18µM* | ? | nt | nt | nt
CCOC(=O)COc1ccc(S(=O)(=O)NC2CC2)cc1 | 1% | 16% | 15% | -19 | 5%
Nc1ccc(N=Nc2ccccc2)cc1[N+](=O)[O-] | -30% | -18% | -20% | -12 | -16%
O=C(NCc1ccco1)C(c1cccs1)N(C(=O)C1COc2ccccc2O1)c1cccc(O)c1 (stereo not given) | 13µM* | 23µM* | -18% | -7 | -19%
CC(=O)OC1CCC2(C)C(=CC=C3C2CCC2(C)C3CCC2C(C)/C=C/C(C)C(C)C)C1(C)C (stereo not given) | -6% | 4% | nt | nt | nt
Cc1ccc(C)c(NS(=O)(=O)c2ccc3[nH]c(=O)oc3c2)c1 | 5% | 4% | 6% | 45 | 1%
Nc1cnccn1 | -1% | -3% | nt | nt | nt
CCN(CC)CC(=O)n1c2c(c3ccccc31)CCCC2 | -29% | 1% | -1% | -7 | 2%
O=C(c1ccccc1F)N1CCN(c2ccc([N+](=O)[O-])c3ncccc23)CC1 | 21µM* | 15µM* | -5% | -3 | -15%
CNc1snc(C)c1C(=O)OC(C)C(=O)NCc1ccccc1 (stereo not given) | ? | -33% | -10% | 15 | -13%
O=C(Nc1ccc(F)cc1)C(CCc1ccccc1)N1CCN(c2cccc(C(F)(F)F)n2)CC1 (stereo not given) | ? | 18µM* | ? | 0 | ?
CC(C)CN(C(=O)CCC(=O)OCC(=O)NCCc1ccccc1)c1c(N)n(CC(C)C)c(=O)[nH]c1=O | 5% | 3% | 9% | -7 | -13%
COC(=O)c1cc(C(=O)OCC(=O)NCc2cccs2)cc([N+](=O)[O-])c1 | 9% | 8% | -4% | 1 | 7%
c1ccc(CN2CCC(Nc3ncnc4sccc34)CC2)cc1 | 2% | 10% | 3% | 0 | ?
CCCCn1nc2cc(C(=O)NCCc3cccs3)ccc2c1OCC | ? | -4% | 2% | -7 | -2%
COc1ccccc1CNC(=O)c1cccs1 | -22% | -12% | 12% | 22 | 5%

From PubChem
